RORgamma inh – inhibitors of mouse ROR gamma transcriptional activity; AID 2551; hit rate 5.4% among 310,000; Potency, µM (series often up to 53.6 µM), inactives show at the highest dose activity change, negative = inhibition, usual class: inhibitors; Drosophila S2 Gal4-RORgamma UAS-luciferase reporter, 20 h; P51450; further: potency means the concentration at half of the fitted maximal effect; nearly all actives have a fitted effect of over 60% in size
Target sequence (P51450 whole entry, looked up, the tested form may be a part): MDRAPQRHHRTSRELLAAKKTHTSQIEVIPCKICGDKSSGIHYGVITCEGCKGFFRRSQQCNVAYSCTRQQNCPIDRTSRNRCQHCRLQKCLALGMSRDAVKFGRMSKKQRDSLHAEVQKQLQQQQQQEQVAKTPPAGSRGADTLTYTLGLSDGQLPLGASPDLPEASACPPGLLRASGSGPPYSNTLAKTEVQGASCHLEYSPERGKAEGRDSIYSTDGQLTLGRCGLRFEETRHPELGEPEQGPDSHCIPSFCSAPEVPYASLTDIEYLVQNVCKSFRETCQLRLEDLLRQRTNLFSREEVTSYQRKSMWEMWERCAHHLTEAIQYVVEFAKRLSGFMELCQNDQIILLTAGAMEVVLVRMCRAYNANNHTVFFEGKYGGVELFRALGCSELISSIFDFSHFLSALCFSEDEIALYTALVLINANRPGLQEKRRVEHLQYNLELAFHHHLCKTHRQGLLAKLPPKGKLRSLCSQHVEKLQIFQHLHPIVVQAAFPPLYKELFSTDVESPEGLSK
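Stably transfected Drosophila Schneider cells are the test system, with ROR gamma fused to Gal4 and luciferase under UAS control; luminescence is read after 20 hr of 700 uM copper sulfate induction at ambient temperature.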
TDP1 cell CPT – DT40-hTDP1 cell growth loss with CPT; hit rate 12% among 420,000; chicken DT40 Tdp1-/-;hTDP1 cells + 20 nM CPT, ATP luminescence, 48 h; AID 686979; Potency, µM (series often up to 46.2 µM), for the others: top-dose activity change, negative = growth inhibition, actives largely listed as inhibitors; further: potency means the concentration at half of the fitted maximal effect; nearly all actives have a fitted effect of over 55% in size
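Chicken DT40 Tdp1-/- cells complemented with human TDP1, 400 cells/well, exposed to compounds plus 20 nM camptothecin for at least 48 h at 37 C; viability read as ATP content by CellTiter-Glo luminescence.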
IL-1B inflam inh – blocks inflammasome-driven IL-1 beta release. THP-1 LPS/ATP IL-1B secretion, AlphaLISA, 16 h; active compounds read low. activity change, % at 57.5 µM. hit rate 4.7% among 360,000; in the data active means activity change below about -50%; inconclusive means mostly about -30% to -49%
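THP-1 cells pretreated 1 hr with compounds (up to 57.5 uM final), then stimulated with LPS (250 ng/mL final) plus ATP (1.25 mM final); secreted IL-1B measured by AlphaLISA after 16 hr, decreased signal indicating inhibition.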
Gal4-VP16 FLuc – inhibits Gal4-VP16 luciferase reporter, ROR gamma counter-screen; Potency, µM (titrated, usually from 53.6 µM), for the others: at the top dose activity, negative = inhibition, hits mostly inhibitors; Drosophila S2 Gal4-VP16 UAS-luciferase, luminescence, 20 h; hit rate 3.5% among 310,000; AID 2546;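 further: Gal4-VP16 expression switched on by copper sulfate through the metallothionein promoter; potency means the concentration at half of the fitted maximal effect; nearly all actives have a fitted effect of over 50% in size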
ELG1 DNA repair – ELG1-dependent DNA repair inhibition | HEK293T ELG1-luciferase reporter, luminescence, 16 h; DNA damage induced by 5-fluorouridine | Potency, µM (doses to about 46.1 µM), for the others: at the highest dose activity change, negative = inhibition, usual class: inhibitors | hit rate 2.3% among 330,000 | AID 504467; further: potency means the concentration at half of the fitted maximal effect; nearly all actives have a fitted effect of over 55% in size
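HEK293T cells expressing luciferase-tagged ELG1 (2,000/well) received 5-Fluorouridine plus compound or DMSO for 16 hr at 37 °C. Luciferase was read by ONE-Glo luminescence after 30 min at room temperature.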
TDP1 cell noCPT – qHTS for Inhibitors of human tyrosyl-DNA phosphodiesterase 1 (TDP1): qHTS in cells in absence of CPT; DT40 Tdp1-/- hTDP1 cells, no CPT, ATP luminescence, 48 h; Potency, µM (titrated, usually from 46.2 µM), inactives show top-dose activity change, negative = growth inhibition, most hits filed as inhibitors; hit rate 15% among 420,000; AID 686978, 2013; further: potency means the concentration at half of the fitted maximal effect; nearly all actives have a fitted effect of over 55% in size
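Growth of hTDP1-complemented DT40 Tdp1-knockout cells is measured by ATP luminescence after at least 48 hr compound exposure at 37 °C, with DMSO substituting for the 20 nM CPT used in the parallel screen.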
* marks the source's active call; other numbers are inactive results; i = inactive; ? = inconclusive; nt = no result given; [ ] = dose if it differs, or a comment. Compounds with a hit are over-represented: about 21% of the library has one in this group of screens. Unless noted, the call rests on the fitted dose curve; in most records, active means well fitted curve in the direction sought with a large enough effect; inconclusive means small, poorly fitted or top-dose-only effect, or another doubt; inactive means no such curve, though single readings can be large; an effect the other way counts as inactive or inconclusive. On the % scale 0 is the no-effect control and ±100 the full control effect.

SMILES	RORgamma inh	TDP1 cell CPT	IL-1B inflam inh	Gal4-VP16 FLuc	ELG1 DNA repair	TDP1 cell noCPT
COc1ccc(-c2cc(C(F)F)n3ncc(C(=O)N4CCN(C(=O)c5ccco5)CC4)c3n2)cc1	36%	?	-30	-8%	3.3µM*	?
CCn1c(C)cc(C=C2C(=O)c3ccccc3C2=O)c1C	11µM*	?	0	-42%	?	?
COc1cc(NC(=O)c2ccc(C)cc2C)ccc1NC(=O)c1cccs1	21%	-7%	-63*	-10%	?	-17%
COc1cc(NC(=O)c2cc(OC)c(OC)c(OC)c2)ccc1NC(=O)c1cccs1	-11%	?	i	6%	?	?
COC(=O)c1ccc(-c2nn(C)c(=O)c3ccccc23)cc1	35%	-20%	3	-2%	?	-23%
Cn1c(=O)[nH]c(=O)c2c1nc(NCc1ccccc1)n2Cc1ccc(F)cc1	6%	-12%	-5	-11%	23%	-10%
CCN(C1CCCCC1)S(=O)(=O)c1cc(C)ccc1OC	-13%	?	2	1%	-10%	18µM*
CSc1ccc(CNC(=O)C2CCCN(S(=O)(=O)N(C)c3ccc(F)cc3)C2)cc1 (stereo not given)	nt	23µM*	nt	nt	nt	21µM*
Fc1ccccc1-c1nc(N2CCCCC2)c2ccccc2n1	-4%	?	-6	5%	-6%	?
CNS(=O)(=O)c1cn(CC(=O)Nc2ccc(F)cc2F)cc1S(=O)(=O)NC	nt	-12%	nt	nt	nt	-11%
O=C(CC1C(=O)NCCN1Cc1ccc(-c2ccccc2)cc1)NCc1ccccc1 (stereo not given)	?	?	-57*	?	-1%	?
CCOc1ccc(N2C(=O)CC(NCC#N)C2=O)cc1 (stereo not given)	?	?	1	?	6%	?
CN(Cc1cn(Cc2ccccc2)nc1-c1ccc2c(c1)OCO2)Cc1nccn1C	13µM*	?	?	2%	-10%	?
COc1ccc(C(CCN2CCCC2)c2c(O)cc(OC)cc2OC)cc1 (stereo not given)	-3%	18µM*	-17	-8%	12%	?
Clc1ccc(CN2C3=NCCCN3c3ccccc32)c(Cl)c1	-3%	?	-73*	-4%	-14%	?
CCOC(=O)C1C(C(=O)OC)=C(c2ccc(F)cc2)c2ccc(OC)cc2N1S(=O)(=O)C(F)(F)F (stereo not given)	29%[40.7 µM]	nt	nt	-3%[40.7 µM]	nt	nt
O=C(NC(c1ccc(Cl)cc1)c1ccsc1)C1CCN(Cc2cccc(Cl)c2)CC1 (stereo not given)	nt	5.2µM*	0	nt	nt	4.6µM*
CCCn1c2ccccc2c2cnn(CC(=O)NC3CCCCC3)c(=O)c21	-1%	?	-9	1%	-4%	-30%
Cn1c(SCC(=O)Nc2ccccc2Cl)nnc1C1CC1	-4%	5%	-8	-2%	-6%	?
O=C(CSc1ccccc1)Nc1cc(S(=O)(=O)N2CCOCC2)ccc1N1CCOCC1	7%	-4%	-13	1%	?	0%
Cc1ccc(C(=O)Nc2nc(-c3ccc([N+](=O)[O-])cc3)cs2)o1	20%	15µM*	-8	?	1%	12µM*
O=C(CCN=C1NS(=O)(=O)c2ccccc21)N1CCc2ccccc2C1	34%	5%	7	-6%	2%	-16%
CC1(C)CC2CN(C(=O)Cc3ccccc3)C(C)(C2)C1 (stereo not given)	2%	?	-2	4%	7%	16µM*
COc1ccccc1OCc1ccc(C(=O)Nc2ccc(C)c(C)c2)o1	nt	23µM*	nt	nt	nt	?
CCCn1c(SCC(=O)c2cc(C)n(-c3ccc4c(c3)OCO4)c2C)n[nH]c1=O	?	23µM*	9	?	?	6.5µM*
CC(=O)N1CCCc2cc(S(=O)(=O)N3CCCC(C(=O)N4CCN(c5cc(C)ccc5C)CC4)C3)ccc21 (stereo not given)	8%	6.5µM*	-78*	?	?	6.5µM*
